# Assay results from the supplement of paper PMC6555819.
# Legend:
# Assay in all cases: PBM binding z-score (relative to random genomic background probes); higher = stronger binding; sequences stand for … in GC…GCGATTGACAGCGTAGAATGAAGG
# [1] = system: FXR:RXRa (NR concentration 270 nM, RXRa partner concentration 90 nM)
# Outline: (§1)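 The probes on custom Agilent 4×180K protein-binding microarrays were double-stranded, with 34-nt variable regions bearing direct-repeat seeds, single-nucleotide variants, half-site ablations and random human genomic background sequences. Incubation lasted 1 h with ligand-free nuclear receptor dimers in PBS pH 7.4, 2% milk, 0.02% Triton X-100, 1 mM DTT, 0.2 mg/mL BSA and 0.4 mg/ml salmon testes DNA. Antibodies against each partner (one per run) detected bound dimers, and fluorescence scans were regression-normalized. Binding z-scores take the random background probes as reference.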
# [2] = system: LXRa:RXRa (NR concentration 270 nM, RXRa partner concentration 90 nM)
# Outline: as §1
# [3] = system: LXRa homodimer (NR concentration 270 nM)
# Outline: as §1
# [4] = system: LXRb:RXRa (NR concentration 270 nM, RXRa partner concentration 90 nM)
# Outline: as §1
# [5] = system: LXRb homodimer (NR concentration 270 nM)
# Outline: as §1
# [6] = system: PPARa:RXRa (NR concentration 270 nM, RXRa partner concentration 90 nM)
# Outline: as §1
# [7] = system: PPARg:RXRa (NR concentration 180 nM, RXRa partner concentration 90 nM)
# Outline: as §1
# [8] = system: PPARg:RXRa 270nM:90nM, anti-RXR (NR concentration 270 nM, RXRa partner concentration 90 nM)
# Outline: as §1
# [9] = system: PPARg:RXRa 30nM:10nM, anti-RXR (NR concentration 30 nM, RXRa partner concentration 10 nM)
# Outline: as §1
# [10] = system: PPARg:RXRa 90nM:30nM, anti-RXR (NR concentration 90 nM, RXRa partner concentration 30 nM)
# Outline: as §1
Sequence,PBM binding z-score [1],PBM binding z-score [2],PBM binding z-score [3],PBM binding z-score [4],PBM binding z-score [5],PBM binding z-score [6],PBM binding z-score [7],PBM binding z-score [8],PBM binding z-score [9],PBM binding z-score [10]
CCTGCTAGGTCACGGTCAGCTAATCTACAGTATG,4.56,3.65,0.541,2.45,0.134,4.05,4.31,4.17,1.72,3.2
CCGAGTGGGGCAGAAAGGTTACCATACCATCCGG,0.579,0.723,0.104,0.959,-0.975,2.23,1.76,2.79,0.657,2.3
CCTACTGGGCCAAAGGTCATTCATTCCAATGCTC,4.99,5.4,5.18,5.18,1.33,6.7,12.2,10.6,10.6,11.8
CAAACTAGGCCACGAAAGGTCAAAGTCGAATGAC,5.14,6.19,5.85,5.69,1.75,6.2,7.45,6.7,4.3,6.62
CGTCCAGGGTCAGAGAGGTCAGTGAATGCCGAGT,5.65,4.8,1.62,4.15,-0.103,4.87,3.32,4.21,1.19,2.81
GGAACGAGGCCAAAGTTGATAGCATCTGTCGACG,0.0318,-0.0376,-0.578,-0.183,-0.827,3.46,5.8,6.25,5.14,6.31
ATGTCTAGGTAAAGTTCAGTGAAAGATCGATAGA,1.21,1.74,1.26,1.15,0.816,2.56,3.51,4.55,2.43,4.25
TAGTCTAGGTCATGGGCCAGTATACCACGCGAAC,4.42,3.68,1.27,2.58,1.74,4.88,7.25,6.37,3.68,6
CCGACTGGGGCATAAAGTTACCATAAGCCAGCCC,-0.335,-0.54,-0.298,-0.42,-1.15,0.0732,0.855,0.803,-0.215,0.313
CAAACTAGGTCACAGGAAGGTCAAAGTCCGCATG,5.68,6.01,4.15,4.78,1.18,6.19,9.73,7.57,5.77,7.73
ACAGTCAGGTGATGAAGGTAACTCAGGCTATCAT,0.11,-0.185,-0.351,-0.331,-0.338,0.116,0.349,-0.0826,0.0143,-0.0221
GCTATTAGTTGTAAGGGCAACCGAATGATTCTCG,0.301,0.305,0.235,0.38,-0.00961,0.472,0.397,0.63,0.129,0.634
TCTCGGAGGACACGAAGGGCAGAGCTTTCCAGAG,0.172,-0.265,-0.59,-0.711,-1.26,-0.128,-0.047,0.753,1.78,1.13
ACTATTAGTTGAGTCGAGGGCAACCGATAGGTTG,0.84,0.505,0.226,0.34,0.349,0.703,0.466,0.452,0.0326,0.43
TCTTGTAGATCAATAGAGCTTAAGAAAGTGCGCT,-0.769,-0.425,-0.995,-0.356,-0.706,0.188,-0.467,0.973,2.31,1.85
GCGAGCAGGCCATTTGGGTCACTCAATGACGGGC,0.039,-0.0343,-0.692,0.145,-1.06,1.37,0.6,0.408,-0.542,0.0983
TAGCCTAGGTCAGATGGGGCCAGTATACGCTATA,2.75,1.56,-0.0271,1.38,-0.069,1.78,0.972,1.14,0.184,0.725
CTCGAAAGGTCGTTCTCAGGTGAGTATACCAAAC,5.6,4.19,1.08,3.68,1.37,4.56,1.99,3.08,0.949,2.29
ATTTCTAGGTAAAGTTCAGTGAAAGATCGATAGA,1.69,2.17,1.41,1.4,1.27,2.82,3.19,4.21,2.41,4.03
TCTTGTAGATCAATAGAGGTTAAGTAAGTGCGCT,1.18,3.63,0.745,1.96,-0.0782,2.03,0.0612,1.68,2.63,2.16
TCTCCTAGGTCAGTTGGTCAGCTAACGAGCTGCC,1.57,1.17,0.111,1.26,1.43,1.89,0.491,2.47,2.9,2.75
TAGCCTAGGTCAGATCGGGCCAGAATACGCTATA,1.65,1.06,-0.312,0.942,-0.714,1.79,0.869,0.835,-0.187,0.398
ATCGAAAGGTGGAAGGTGAGTATACCCACCCGAA,0.216,0.0772,-0.308,0.022,-0.0817,1.53,1.53,2.05,0.816,1.58
ACTAGCAGGCCAAGTTTGGGTCACTTAAACAAAG,0.098,0.217,-0.18,0.878,-0.362,1.52,0.21,0.715,-0.186,0.815
CTCCAAAGGTCGTGCTCAGGTGAGTATACCAAAC,5.95,4.42,0.227,3.67,0.361,5.08,3.62,4.58,1.3,3.35

Sequence,PBM binding z-score [1],PBM binding z-score [2],PBM binding z-score [3],PBM binding z-score [4],PBM binding z-score [5],PBM binding z-score [6],PBM binding z-score [7],PBM binding z-score [8],PBM binding z-score [9],PBM binding z-score [10]
CGAACTAGGTCAAAGGTCAAAGTCGAGCCAACCA,8.28,7.41,5.37,7.03,2.53,7.47,14.1,11.4,14.7,14
CGTCAAAGTTCAACTAAGGTAACGCAAAGCACGC,7.01,6.31,4.34,4.15,1.94,5.28,5.24,5.67,2.5,4.74
TCATATAGGTAATACAGGTGAAGGTCGGCATCTA,1.22,1.34,0.87,1.02,0.522,2.28,1.83,3.03,4.02,3.78
CCTTACGGGTCACTCCAGGCTATAGCATCGGAGT,4.45,5.59,-0.324,2.91,-0.145,4.07,2.95,3.31,0.716,1.9
CGAACTGGGTCATTGACAGGACAGTGAATAGTAA,3.16,1.97,0.288,1.86,-0.438,4.39,6.77,5.84,2.72,5.44
AGAACGAGGGCAATGAGTGGATAGCACGGGTGGC,0.0707,0.00914,-0.454,-0.474,-0.905,1.12,1.49,0.671,0.264,0.612
GCGACTTGGGCATCAGCAGGTTACCATAACTTAA,-0.439,-0.445,-0.567,-0.214,-0.905,-0.0723,0.0729,-0.529,-0.585,-0.893
AATACAGGGTCACTAGGCGAGAGTAGGTACGAAT,6.08,4.92,1.02,3.94,1.26,5.66,7.02,6.14,2.65,4.89
AAATGTAGGTTATCGGGTCATTCAGTTTGCGCAT,3.38,3.09,1.81,2.9,0.806,5.21,7.59,6.43,4.76,6.15
TCTTGTAGATCAACAGGAGGTAAAGAAAGATCGA,-0.194,-0.0725,-0.569,-0.104,-0.41,0.461,0.106,1.19,2.4,1.96
ATCGAAAGGTAGTGAGGTGAGTATACAGAAAGGC,0.0464,-0.187,0.0161,-0.247,-0.154,0.153,0.582,0.0693,0.155,0.0111
CCAGACAGGTGACAGGTAACTCAGTCTGGTACGC,-0.312,-0.0899,-0.169,-0.0936,-0.582,0.79,1.37,1.4,0.0561,0.74
GTACCACGGTGAATAGGTCGTTGATGAGTAGGCG,-0.0112,-0.00221,-0.237,-0.365,-0.842,0.664,0.525,0.597,-0.227,0.557
TAGCCTAGGTCATGGGGCAGTATACCACGCGAAC,4.95,3.44,0.357,3.37,0.499,4.39,5.11,4.52,1.89,3.69
CCGACTTGGGCAGAAAGGTTACCATACCATCCGG,0.0234,0.228,-0.275,0.646,-1.09,1.44,1.06,1.64,0.23,0.892
TCTTGTAAATCAATAGAGGTTAAGAAAGTGCGCT,0.793,3.32,0.658,1.86,0.26,1.86,0.0624,1.82,3.77,2.44
CAGCCTAGCTCAGGGCCAGTATAGGAGGAACGTT,-1.13,-1.14,-0.395,-1.15,-1.28,-1.21,-0.195,-1.24,-1.24,-1.17
CAGCCTAGGTCAGGGCCAGCATAGGAGGAACGTT,1.52,0.758,-0.392,0.314,-1.18,1.98,0.816,1.02,-0.543,0.19
TGAATGAGGTTAAAAATCAGGGAACGTGGCGTCG,1.83,1.78,-0.491,1.1,0.545,2.87,1.72,2.33,1.16,1.77
GCTCGGAGGACAAAGTCAGAGCTTTGTCCGTAGA,-0.547,-0.56,-0.429,-0.512,-0.588,-0.568,-1.55,-0.786,-1.61,-0.843
GCTGCTAGGTTAGGTTGGTCAGCTAACGGGTACG,-0.39,-0.356,-0.358,-0.526,-0.743,-0.376,-0.306,-0.464,-0.769,-0.625
TAGCCTAGGTCATCCGGGCCAGTATAGTGTCGGC,4.52,3.54,0.755,2,0.281,3.48,1.95,2.35,0.0412,1.5
AATGCAGGGTCACTAGGCCAGAGTAGGTACGAAT,6.22,4.62,0.0121,3.54,0.179,5.78,7.48,6.77,3.41,5.76
CCTACTTGGTCAGGAGGTCACACACCGGATATGA,3.55,3.69,2.02,3.39,0.285,4.29,3.39,3.9,1.75,3.1
